Source: PubChem
Hits are enriched below; roughly 5.3% of the tested compounds scored in any of these assays.
HPGD block: qHTS Assay for Inhibitors of HPGD (15-Hydroxyprostaglandin Dehydrogenase); 150,000 tested, 4.3% active; Potency, µM, actives largely listed as inhibitors; 15-hydroxyprostaglandin dehydrogenase [NAD(+)] (Homo sapiens), P15428; purified HPGD, NADH fluorescence kinetic, PGE2 substrate; AID 894, 2007; active = well fitted inhibition curve with a large enough effect, not every such curve was filed as active; inconclusive = small, poorly fitted or top-dose-only effect, or another doubt; inactive = no such curve, though single readings can be large or run the other way
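NADH formation kinetics: reaction with 30 uM PGE2 and 1 mM NAD+ (final), 20 nM enzyme, Tris-HCl pH 8 with Tween 20, after 15 min compound preincubation at room temperature. Fluorescence change, last versus first of five reads.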
12-hLO inh: qHTS Assay for Inhibitors of 12-hLO (12-human lipoxygenase); Potency, µM (top dose mostly 57.1 µM), most hits filed as inhibitors; 150,000 tested, 0.12% active; Polyunsaturated fatty acid lipoxygenase ALOX12 (Homo sapiens), P18054; purified 12-hLO, xylenol orange hydroperoxide absorbance; AID 1452, 2008; also: nearly all actives have a fitted effect of over 55% in size
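Xylenol orange chromogenic assay: hydroperoxide from 12hLO oxidises Fe(II), giving red-shifted Fe(III)-XO absorbance. Conditions: 150 nM enzyme, 40 uM arachidonic acid, 25 mM Hepes pH 7.0, 0.01% Triton X-100, 30 min, room temperature.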
IMPase Li cell: qHTS Assay for Identifying the Cell-Membrane Permeable IMPase Inhibitors: Potentiation with Lithium | Potency, µM (doses to about 59.4 µM), hits mostly inhibitors | CHO-M1 cells, IP1 TR-FRET (IP-One), carbachol + lithium | 210,000 tested, 0.35% active;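 also: IP1 builds up when IMPase is blocked and the TR-FRET signal falls; nearly all actives have a fitted effect of over 50% in size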
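Test compounds were applied to CHO-M1 cells previously cultured for 16–30 h at 2000 per well. A small lithium amount accompanied them; after 30 min at 37C, IP1 was quantified by TR-FRET.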
15-hLO-2 inh: qHTS Assay for Inhibitors of 15-hLO-2 (15-human lipoxygenase 2); purified 15hLO-2, xylenol orange hydroperoxide absorbance; Potency, µM (highest dose often 57.1 µM), actives largely listed as inhibitors; 110,000 tested, 0.56% active; also: nearly all actives have a fitted effect of over 60% in size
Target sequence (O15296 whole entry, looked up): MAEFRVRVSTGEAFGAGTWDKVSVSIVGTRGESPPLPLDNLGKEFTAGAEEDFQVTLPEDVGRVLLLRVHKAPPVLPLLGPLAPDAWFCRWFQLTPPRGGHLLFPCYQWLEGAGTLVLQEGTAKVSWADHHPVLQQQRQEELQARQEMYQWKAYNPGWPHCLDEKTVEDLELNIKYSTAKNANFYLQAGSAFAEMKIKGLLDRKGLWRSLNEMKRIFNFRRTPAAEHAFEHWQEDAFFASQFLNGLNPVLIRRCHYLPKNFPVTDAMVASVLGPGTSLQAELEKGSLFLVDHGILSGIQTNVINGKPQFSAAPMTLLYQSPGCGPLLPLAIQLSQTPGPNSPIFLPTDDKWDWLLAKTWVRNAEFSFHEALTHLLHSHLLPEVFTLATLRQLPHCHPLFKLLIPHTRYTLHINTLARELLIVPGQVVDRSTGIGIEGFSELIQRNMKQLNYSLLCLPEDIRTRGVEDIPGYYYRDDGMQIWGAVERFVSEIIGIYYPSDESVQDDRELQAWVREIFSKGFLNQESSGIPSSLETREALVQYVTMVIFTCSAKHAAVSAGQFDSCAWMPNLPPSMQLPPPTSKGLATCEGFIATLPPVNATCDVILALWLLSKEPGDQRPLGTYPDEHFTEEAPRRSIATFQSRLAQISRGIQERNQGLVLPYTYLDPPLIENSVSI
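Screening format was qHTS against 50 nM purified 15hLO-2 in Hepes pH 7.5 with detergent. Activity follows hydroperoxide formation from 45 uM arachidonic acid, measured as 573:405 nm absorbance ratio of the ferric-xylenol orange complex.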
PNC inhibitor: High Content Assay for Compounds that inhibit the Assembly of the Perinucleolar Compartment; PC3M PTB-GFP, PNC prevalence imaging, 16 h; stronger effect = lower value; activity change (PNC), negative = inhibition, % at 10 µM; 140,000 tested, 3.1% active;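 active = readout at or below -70, meaning at least 70% loss of cells showing the perinucleolar compartment, a nuclear body marking cancer cells; inconclusive = readout between -30 and a set limit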
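Compounds are pinned in duplicate onto adhered PC3M cells stably expressing GFP-tagged PTB and incubated 16 h at 37 C. Cells are then fixed, nuclei stained with Hoechst, and PNC-positive cells counted.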
IMPase cell inh: qHTS Assay for Identifying the Cell-Membrane Permeable IMPase Inhibitors | Inositol monophosphatase 1 (Rattus norvegicus), P97697 | CHO-M1 cells, IP1 accumulation, HTRF TR-FRET ratio | AID 901, 2007 | inhibition (IP1 accumulation), % at 46.1 µM | 120,000 tested, under 10 active; active = well fitted curve in the direction sought with a large enough effect in the signal ratio, not every such curve was filed as active; inconclusive = small, poorly fitted or top-dose-only effect, or a change in a side signal; inactive = no such curve, though single readings can be large or run the other way; the % refers to the signal ratio;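 also: cells stimulated with carbachol in lithium chloride buffer; higher means more IMPase inhibition seen as more IP1 and lower FRET ratio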
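CHO-M1, 2000 cells/well, cultured 16–30 h; cpd up to 46 uM; carbachol (50 uM solution, stimulation buffer w/ 50 mM LiCl, pH 7.4), 30 min 37C; IP-One TR-FRET, 10 min RT; Ex 320/Em 665, 620; Hill-fit AC50.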
Hits are given with their value; n = inactive; u = inconclusive; x = no result shown; [ ] = another dose, or the depositor's remark. Unless noted, calls follow the shape of the dose curve; as a rule, active = well fitted curve in the direction sought with a large enough effect; inconclusive = small, poorly fitted or top-dose-only effect, or another doubt; inactive = no such curve, though single readings can be large; an effect the other way counts as inactive or inconclusive.

SMILES	HPGD block	12-hLO inh	IMPase Li cell	15-hLO-2 inh	PNC inhibitor	IMPase cell inh
O=C(C1=C(O)C(=O)N(c2ncccn2)C1c1cccc(Cl)c1)c1ccco1 (configuration not stated)	n	n	u	n	n	n
CC(C)c1ccc(CNc2c([N+](=O)[O-])c(=O)oc3ccccc23)cc1	x	x	n	x	x	x
O=C(COC(=O)CCSc1ccccc1)NCc1ccc(F)cc1	x	x	n	x	x	x
NS(=O)(=O)c1ccc(NC(=O)C2C3C=CC(C3)C2C(=O)O)cc1 (configuration not stated)	x	x	n	x	x	x
Nn1cnnc1SCC(=O)Nc1ccc2c(c1)OCO2	x	x	n	x	x	x
CCOC(=O)c1ccc(N2Cc3cc(C)c(C)cc3C2)cc1O	n	n	n	n	n	n
CC(=O)OCC(=O)NCC(=O)c1c[nH]c2ccccc12	15.8µM	n	n	x	-100.1	x
CNc1ccc(Br)cc(C(=O)/C=C/c2ccc(OC)cc2)c1=O	n	n	n	x	-109	x
O=C(CC1Sc2ccccc2NC1=O)Nc1cccc(-c2nnc3n2CCCCC3)c1 (configuration not stated)	31.6µM	n	n	n	n	n
O=[N+]([O-])c1cc(-c2cnc3ccccc3n2)ccc1Oc1ccc(Br)cc1	n	n	n	n	-106	n
COc1cccc2cc(C(=O)N3CCCCC3C)c(=O)oc12 (configuration not stated)	15.8µM	n	n	x	n	n
Cc1ccc(N2C(=O)/C(=C\c3ccco3)SC2=S)cc1	u	7.94µM	n	u	n	n
CCCc1cc(=O)[nH]c(SCc2cccnc2)n1	20µM	n	n	x	n	n
CC[n+]1ccc(/C=C/c2ccc(N(C)C)cc2)c2ccccc21	x	x	n	x	x	x
S=C(NCc1ccc(Cl)cc1)Nc1ccc(Cl)cc1Cl	n	n	n	x	n	n
COc1ccc(-c2coc3cc4oc(=O)cc(-c5ccccc5)c4cc23)cc1F	u	n	n	x	-111	n
CC(C)(C)c1ccc(C(=O)Nc2ccc(N3CCOCC3)cc2)cc1	n	n	n	n	n	n
O=C(CSC1=NCCS1)Nc1ccc(S(=O)(=O)NC2CCCCC2)cc1	16µM	n	n	n	n	n
O=C(COC(=O)c1ccc([N+](=O)[O-])s1)Nc1ncc(C(F)(F)F)cc1Cl	n	n	n	x	u	n
O=C(O)c1ccc(COc2ccccc2Cl)cc1	12.6µM	n	n	n	n	n
Cc1cccc(C)c1Nc1oc(-c2ccccc2)nc1-c1ccccc1F	n	n	n	x	x	x
COc1cccc2cc(C(=O)N3CCC(C)CC3)c(=O)oc12	12.6µM	n	u	n	n	n
CN=c1scc(-c2ccccc2F)n1/N=C/c1ccc(O)c(O)c1O	x	x	n	x	x	x
CCOC(=O)NC(=O)CSc1nnc(C2CC2)n1Cc1ccco1	x	x	n	x	x	x
CCC1CCCCN1C(=O)C1CC(c2cc(Cl)c(OC)cc2OC)=NO1 (configuration not stated)	14.1µM	n	n	n	n	n
SMILES	HPGD block	12-hLO inh	IMPase Li cell	15-hLO-2 inh	PNC inhibitor	IMPase cell inh
O=c1[nH]cnc2c1N=C(c1cccc([N+](=O)[O-])c1)CC(c1ccccc1)N2 (configuration not stated)	x	x	n	x	x	x
CCCCCCN1C=C/C(=C\C=C(C#N)C#N)c2ccccc21	n	n	n	x	u	n
COC(=O)c1ccc(CSc2nnc(NCc3ccccc3)s2)o1	14.1µM	n	n	n	n	n
O=C(NC(=S)Nc1ccc(N2CCCCC2)cc1)c1ccc2c(c1)OCCO2	28µM	n	n	x	n	x
CC(C)C(O)(C#CCN1CCCCC1)C(C)C	x	n	x	x	n	n
O=C(Nc1cnn(Cc2ccc(F)cc2)c1)c1cnccn1	n	n	n	n	-129	n
CCC1(C)Nc2ccccc2C(=O)N1O (configuration not stated)	25µM	n	n	n	n	n
COc1ccc(-c2cn3c(C)c(C(=O)Nc4cc(NC(C)=O)ccc4OC)sc3n2)cc1	u	n	4.5µM	x	n	u
CC(C)(C)n1nnnc1C(c1ccc(F)cc1)N(Cc1ccc(F)cc1)Cc1ccco1 (configuration not stated)	n	n	n	n	n	n
CCC(=O)N1CCCc2cc(S(=O)(=O)NCc3cccs3)ccc21	n	n	n	n	n	n
O=C(Nc1ccc(S(=O)(=O)NC2CCCC2)cc1)c1cnccn1	7.9µM	n	n	n[2.29 µM]	n	n
Cc1cccc(NC(=O)CSc2nnc([C@@H]3CCCN3C(=O)OC(C)(C)C)o2)c1C	n	n	n	n	n	n
CCN(C(=O)COc1cccc2cccnc12)C1CCS(=O)(=O)C1 (configuration not stated)	x	x	n	x	x	x
CCOc1cc(/C=N/NC(=O)COc2cccc(C)c2)ccc1OC(=O)c1cccs1	n	n	n	n	n	n
c1ccc(Nc2nc3ccccc3[nH]2)nc1	32µM	n	n	n	u	n
O=C(COC(=O)c1cc(=O)[nH]c(=O)[nH]1)Nc1cccc(S(=O)(=O)N2CCCCC2)c1	x	x	n	x	x	x
COc1cc(OC)cc(C(=O)NCC2CCCO2)c1 (configuration not stated)	25.1µM	n	n	n	n	n
Cc1ccc(N2CCN(C(=S)Nc3ccccc3)CC2)cc1	x	x	n	x	x	x
CCOC(=O)Cn1c(-c2nonc2NC(=O)c2ccccc2F)nc2ccccc21	u	n	n	n	-107.9	n
Cn1c(SCC(=O)Nc2ccc3nc(SCC(=O)N4CCCC4)sc3c2)nnc1-c1ccc(N)cc1	8.91µM	n	n	u	n	n
Cc1cc(=O)c2n(Cc3ccccc3Cl)nc[n+]2[nH]1	20µM	n	n	x	n	n
Cc1ccc(C(C)C)c(OCc2ccc(C(=O)N/N=C/c3ccc(O)cc3O)cc2)c1	n	n	n	x	-89.5	n
CC(C)(C)CC(=O)NCc1ccc(F)cc1	22.4µM	n	n	n	n	n
O=C(/C=C/c1ccccc1Cl)NCc1cccs1	14µM	n	n	x	n	x
COc1ccc(CNC(=O)c2ccc(Br)o2)cc1	25.1µM	n[0.00818 µM]	n	n[0.0915 µM]	n	x
C[N+]1=C(/C=C/Nc2ccccc2Cl)C(C)(C)c2ccccc21	n	n	n	x	u	x
Cc1ccccc1C(=O)NCCCc1ccccc1	14.1µM	n	n	x	n	x
COc1ccccc1N1CCN(S(=O)(=O)c2ccc3nc(-c4ccccc4)[nH]c3c2)CC1	n	n	n	x	-113.4	x
CC(=O)SC(C)CC(=O)Nc1ccccc1 (configuration not stated)	n	n	n	n	n	u
CN(CC(=O)NCc1ccccn1)S(=O)(=O)c1ccc2ccccc2c1	x	x	n	x	x	x
